Spn PMK inh: inhibitors of Streptococcus pneumoniae phosphomevalonate kinase; 65,000 tested, 0.49% active; purified PMK, PK/LDH-coupled NADH absorbance 340 nm; AID 539; inhibition, % at 10 µM;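 active = top-ranked compounds by inhibition in the single 10 µM screen, taking a fixed number of the strongest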
Fluor 339 460: intrinsic fluorescence of library compounds, ex339/em460 – biochemical, MLSMR library, data from DPM-DC assay, artefact control, profiling panel | 65,000 tested, 5.5% active | compound autofluorescence, ex339/em460 nm, NADH buffer; active compounds read high; 1 = no-compound wells, NADH background | fluorescence fold increase at 10 µM | AID 709;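 active = at 10 µM, mean starting fluorescence two-fold or more over control wells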;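 note: signal is the first read of a kinetic run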
Spn DPM-DC inh: blocks S. pneumoniae diphosphomevalonate decarboxylase | purified DPM-DC, PK/LDH coupled NADH fluorescence | calls only at 10 µM | 65,000 tested, 0.49% active;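 active = the 320 compounds with the highest percent inhibition in the single-dose primary screen, excluding strongly autofluorescent ones, cut at about 32% in these data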;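 note: kinetic rate of NADH fluorescence loss reporting ADP formed by the decarboxylase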
NADH enzymes: blocks coupling enzymes of NAD/NADH assays; IC50, µM (doses to about 10 µM); AID 774; 65,000 tested, 0.02% active; coupled PK/LDH NADH assays, four targets;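 active = single-dose screening hits from any of four coupled enzyme assays that gave an IC50 when retested across doses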;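 note: the DPM-DC format reads NADH fluorescence rather than 340 nm absorbance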
Abs 340nm: absorbance at 340 nm; compound absorbance at 340 nm, fold over control; fold change at 10 µM; 65,000 tested, under 10 active; AID 708;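 active = at 10 µM dose, initial 340 nm absorbance at least 2 fold that of control wells; inactive = change under 2 fold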;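 note: initial absorbance extrapolated from kinetic A340 decline of NADH oxidation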
Spn MK inh: inhibitors of Streptococcus pneumoniae mevalonate kinase; inhibition, % at 10 µM; 65,000 tested, 0.48% active; purified MK, PK/LDH-coupled NADH absorbance 340 nm; AID 555;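 active = ranked among the strongest by inhibition in the single 10 µM screen, a fixed top-ranked set picked for dose follow-up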
Of the large screens only hits and unclear results are named; the others gave an inactive call; [ ] = remark or other dose. Shown are actives, neighbours in structure and some others; about 6.8% of the full set was active somewhere.

COc1ccc2nc(/N=C(\N)NC(=O)C(C)(C)C)nc(C)c2c1	none
Cc1ccc2cc(CCNC(=O)CC(C)(C)C)c(=O)[nH]c2c1C	Fluor 339 460 2 (not shown: Spn DPM-DC inh)
CC(NC(=O)C1CCCCC1)C(c1cccs1)N1CCN(C)CC1 (centres undefined)	none
CCOC(=O)c1c(NC(=O)c2noc3c2CCCC3)sc(C)c1C	Fluor 339 460 3.3
Cc1ccc(-c2nc(CN(C)C)cc(CN(C)C)c2O)cc1	Fluor 339 460 3.8 (not shown: Spn DPM-DC inh)
CCOc1cc2[nH]c(=O)n(CCCC(=O)NCc3ccco3)c(=O)c2cc1OCC	Fluor 339 460 2.3
NS(=O)(=O)c1cc2c(cc1Cl)NC(C1C[C@H]3C=C[C@@H]1C3)NS2(=O)=O (some centres undefined)	none
COC(=O)c1ccc(C(=O)OC)c(NC(=O)CCC(=O)O)c1	Fluor 339 460 2.1 (not shown: Spn DPM-DC inh)
CN(C)c1ccc2c(O)cc(=O)n(C)c2c1	Fluor 339 460 2.3 (not shown: Spn DPM-DC inh)
CC(=O)Nc1sc2c(c1C#N)CCCCC2	none
NC(=O)c1nsc(C(=O)N(CC(=O)NCc2ccc3c(c2)OCO3)C2CCCC2)c1N	Fluor 339 460 2.1 (no result: Spn PMK inh)
COC(=O)c1c(C(=O)OC)n(CCCN)c2ccc(C)cc12	Fluor 339 460 2.4 (not shown: Spn DPM-DC inh)
CCn1c(SCC(=O)Nc2ccc(S(N)(=O)=O)cc2)nnc1-c1cccc(OC)c1	none
COC(=O)C1=C2SC(C)C(=O)N2C(N)=C(C#N)C1c1ccc(OC)c(OC)c1 (centres undefined)	none
CCOC(=O)C(C)Sc1nc(-c2cccs2)ccc1C#N (centres undefined)	Fluor 339 460 2.19 (not shown: Spn DPM-DC inh)
COc1ccc(-c2cc(C(=O)Nc3ccccc3SC)no2)cc1OC	Fluor 339 460 2.2
CCOc1ccc(-c2n[nH]c(C)c2Oc2ccc(OC)cc2)c(O)c1	none
COc1ccc(CN2CCN(C(=O)CC(C)C)CC2)c(OC)c1OC	Spn MK inh 53
CCOC(=O)c1cccc(S(=O)(=O)N(CCO)Cc2cc3cc(OC)c(OC)cc3[nH]c2=O)c1	none
CCOCCCn1c(=NC(=O)c2cccnc2)c(C(=O)OCC)cc2c(=O)n3ccccc3nc21	Fluor 339 460 3.6 (not shown: Spn DPM-DC inh)
Cc1nn(-c2ccccc2)c2sc(C(=O)OCC(=O)N3CCCCC3)cc12	Fluor 339 460 4 (not shown: Spn DPM-DC inh)
CCN1CC=C2C(C#N)=C(N)C(C#N)(C#N)C(c3cc(Cl)ccc3Cl)C2C1 (centres undefined)	Fluor 339 460 2.9
Cc1ccc(-c2nnc(SCC(=O)O)n2N)cc1	none
CC(=O)c1cc2c(cc1NC(=O)CSc1nc3ccccc3o1)OCO2	Fluor 339 460 2.4
COC(=O)CCN(C(=O)C1C2CC3CC(C2)CC1C3)c1ccccn1 (centres undefined)	none
COc1ccc(S(=O)(=O)N(C)CC(=O)NCc2cccnc2)cc1C	none
Oc1ccccc1-c1nc(NCC2CCCO2)c2ccccc2n1 (centres undefined)	none
O=C(Nc1cccc(-c2cn3cccnc3n2)c1)c1ccco1	Fluor 339 460 5.4 (not shown: Spn DPM-DC inh)
CCOC(=O)N1CCN(C(=O)C2CCN(S(=O)(=O)N3CCCC3)CC2)CC1	Spn PMK inh 26
O=C(CN(C(=O)CNS(=O)(=O)c1ccccc1)C1CCCC1)NCc1ccco1	Spn PMK inh 25
COc1ccc(CCNS(=O)(=O)c2cccc(C(=O)O)c2)cc1OC	none
Cc1ccc(NC(=O)CS(=O)(=O)c2c[nH]c3ccccc23)c(C)c1	none
O=C(Nc1cc(C(F)(F)F)ccc1N1CCOCC1)C1Cc2ccccc2CN1C(=O)c1ccco1 (centres undefined)	none
O=c1[nH]cnc2nc(-c3ccccc3)c(-c3ccccc3)nc12	Fluor 339 460 5.1 (not shown: Spn DPM-DC inh)
COc1ccc(CCNC(=O)CC2Nc3cc(C)c(C)cc3NC2=O)cc1OC (centres undefined)	Fluor 339 460 2.1
Cc1ccc2c(c1)-c1cc(C)nn1C(c1sccc1C)N2 (centres undefined)	Fluor 339 460 2.2
O=C(C(c1ccccc1)c1ccccc1)N1CCN(Cc2ccncc2)CC1	none
C=CCn1c(=O)c2ccccc2n2c(SCc3nnc(-c4ccccc4Br)o3)nnc12	none
Cc1cc(NC(=O)CCCS(=O)(=O)c2nc(-c3cccs3)cc(C(F)(F)F)n2)no1	Fluor 339 460 3.4 (not shown: Spn DPM-DC inh)
Cc1cc(C)cc(CC2CC(=O)N(c3nc(C)cc(C)n3)C2=O)c1 (centres undefined)	Spn PMK inh 25
CCOC(=O)c1oc2nc(C(C)C)c3c(c2c1N)CC(C)(C)OC3	Fluor 339 460 3.8 (not shown: Spn DPM-DC inh)
C=C(C)Cn1c(NCCC)nc2c1c(=O)n(C)c(=O)n2C	none
COc1ccc(Cl)cc1CN1CCN(c2nc(C)cc(C)c2C#N)CC1	none
Cc1nc2oc(C(=O)c3ccccc3)c(N)c2c2c1COC(C)(C)C2	none
O=C(COC(=O)c1ccco1)NC1CCCCC1	Spn PMK inh 25
CCn1c2ccccc2c2cc(NC(=O)N3CCOCC3)ccc21	Fluor 339 460 2.1
C=CCNS(=O)(=O)c1ccc(OCC(=O)OCC)cc1	none
C[C@@H](NC(=O)c1coc(=O)c(Br)c1)c1ccccc1	none
CCOC(=O)c1sc2nc(NC(=O)C3CCCCC3)sc2c1C	none
Cc1nnc2sc(-c3ccncc3)nn12	none
CCOC(=O)c1ccc(NS(=O)(=O)N2CCCCCC2)cc1	none
COc1ccc(-n2c(=O)c3c4c(sc3n(CC(=O)NCc3ccco3)c2=O)CCC4)c(OC)c1	Spn MK inh 63
CCn1c2c(c3cc(C(=O)O)ccc31)CCCC2=O	Fluor 339 460 2.6, Spn DPM-DC inh active
Cc1coc2cc3oc(=O)c4c(c3cc12)CCCC4	none
COC(=O)c1cc2c(s1)-c1ccccc1OC2	Fluor 339 460 2.1 (not shown: Spn DPM-DC inh)
COc1ccc(Cn2c(C)nc3c(c2=O)c2nc4ccccc4nc2n3Cc2ccco2)cc1	none
CC1CCCN(C(=O)C(Cc2ccccc2)n2cccc2)C1 (centres undefined)	none
Cc1ccc2oc(=O)cc(CN3CCOCC3)c2c1	none
Cc1ccc(S(=O)(=O)C(C#N)c2nc3ccccc3nc2N2CCCC2)cc1 (centres undefined)	Fluor 339 460 3.8 (not shown: Spn DPM-DC inh)
O=C(COC(=O)c1ccccc1Nc1ccccc1)NCc1ccco1	none
O=C(NCCC1=CCCCC1)C1CCN(S(=O)(=O)c2cccc3nsnc23)CC1	none
CCOC(=O)c1c(/N=C/N(C)C)sc(C(=O)OC)c1C	none
c1ccc2c(c1)nnn2Cc1nnc2sc(-c3ccc4c(c3)OCCO4)nn12	Fluor 339 460 2.9, Spn DPM-DC inh active
Cc1cc(C)c2c(n1)nn1c(N3CCN(Cc4ccccc4)CC3)cc(C)nc21	Fluor 339 460 3.9 (not shown: Spn DPM-DC inh)
C=CCn1c(-c2cccs2)nc2ccccc21	Fluor 339 460 3.1 (not shown: Spn DPM-DC inh)
CCCc1cc(=O)[nH]c(SCC(=O)Nc2cc3c(cc2C(C)=O)OCO3)n1	Fluor 339 460 2.15
COC(=O)CCn1nnc(-c2cccs2)n1	none

From PubChem
